PubChem BioAssay (NCI)
This is part of a sample that, as a whole, favours compounds with a hit. Of some 79,000 tested, about 15% had one in any assay. Unmarked numbers belong to inactive results. Calls of active or inactive are those of the source. Cut-off read from the data, not from the text of the source: active = growth inhibition above about 70%; inactive = the rest.

Tests used:
[1] = NCI Yeast Anticancer Drug Screen. Data for the rad50 strain (AID 155);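 note: 0% = growth of vehicle-only cultures of the same strain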; conditions: S. cerevisiae rad50 strain growth inhibition, hits give high values
Procedure, shortened: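 Yeast carrying a defined DNA repair defect were exposed to test compounds, and growth was compared with vehicle-treated controls to give percent inhibition.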

[2] = NCI Yeast Anticancer Drug Screen. Data for the mec2-1 strain (AID 157); conditions: S. cerevisiae mec2-1 strain, hits give high values
Procedure, shortened: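 mec2-1 yeast strain, carrying an alteration in DNA damage repair or cell cycle control, was exposed to compounds; growth inhibition was measured relative to vehicle-treated controls.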

[3] = NCI Yeast Anticancer Drug Screen. Data for the sgs1 mgt1 strain (AID 161);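 note: 0% = growth of cultures given vehicle only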; conditions: S. cerevisiae sgs1 mgt1 strain, hits give high values
Procedure, shortened: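 This yeast growth screen uses a strain with defined DNA-repair lesions; compound-treated growth is compared with vehicle-treated growth.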

[4] = NCI Yeast Anticancer Drug Screen. Data for the cln2 rad14 strain (AID 165);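 note: 0% = growth equal to vehicle treated cultures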; conditions: S. cerevisiae cln2 rad14 strain, hits give high values
Procedure, shortened: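 Yeast carrying cln2 and rad14 alterations (cell cycle control and DNA damage repair) were exposed to compounds. Growth inhibition was measured against vehicle-treated controls.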

[5] = NCI Yeast Anticancer Drug Screen. Data for the bub3 strain (AID 167); conditions: S. cerevisiae bub3 mutant strain, hits give high values
Procedure, shortened: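 Compounds were applied to a genetically altered yeast strain carrying a cell-cycle control defect. Growth inhibition was scored against vehicle-treated controls.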

[6] = NCI Yeast Anticancer Drug Screen. Data for the mlh1 rad18 strain (AID 175); conditions: S. cerevisiae mlh1 rad18 strain growth inhibition, hits give high values
Procedure, shortened: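 Growth inhibition of the yeast strain was measured after compound exposure and expressed relative to vehicle-treated controls. The strain carries defined defects in DNA damage repair.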

[7] = at 5.0 µM (retest, dose inferred, filed as 0.5)
[8] = at 50.0 µM (retest, dose inferred, filed as 5.0)

SMILES	growth inhibition [1, 7]	growth inhibition [1, 8]	growth inhibition ([1]; at 50.0 µM)	growth inhibition [2, 7]	growth inhibition [2, 8]	growth inhibition ([2]; at 50.0 µM)	growth inhibition [3, 7]	growth inhibition [3, 8]	growth inhibition ([3]; at 50.0 µM)	growth inhibition [4, 7]	growth inhibition [4, 8]	growth inhibition ([4]; at 50.0 µM)	growth inhibition [5, 7]	growth inhibition [5, 8]	growth inhibition ([5]; at 50.0 µM)	growth inhibition [6, 7]	growth inhibition [6, 8]	growth inhibition ([6]; at 50.0 µM)
COc1ccc2nc(-c3ccc(Cl)cc3)[nH]c2c1	1%	88% (active)	72.7% (active)	-5%	91% (active)	74.9% (active)	-3%	90% (active)	80.5% (active)	-8%	47%	-4%	3%	90% (active)	94.2% (active)	-4%	78% (active)	60.3%
Nc1c(C(=O)O)cccc1[N+](=O)[O-]	2%	-1%	-5.1%	1%	-2%	9.25%	-1%	-1%	-9.1%	-1%	3%	23.2%	1%	0%	-2.1%	1%	3%	-5.05%
COC(=O)c1ccccc1NC(=O)C(=O)Cc1nc2c3c(ccc2[nH]c1=O)C(=O)c1ccccc1C3=O	35%	98% (active)	85.4% (active)	12%	99% (active)	25.8%	6%	99% (active)	16.2%	5%	98% (active)	-26.9%	6%	99% (active)	16.3%	16%	66%	66.6%
CNC(=O)c1cccc2c(Nc3ccc(NS(C)(=O)=O)cc3OC)c3cccc(C)c3nc12	47%	93% (active)	75.8% (active)	17%	95% (active)	-0.8%	12%	66%	-4.45%	30%	57%	-0.4%	19%	91% (active)	-37.2%	19%	86% (active)	-24.5%
COc1ccc(/C=C2\CCCc3ccccc3C2=O)cc1	-3%	33%	60.2%	2%	86% (active)	53.3%	9%	86% (active)	77.7% (active)	-12%	-3%	20%	64%	90% (active)	80.4% (active)	5%	81% (active)	62.2%
Cc1cccc2c1Oc1ccccc1C2N1C(=O)/C(=C/c2cccs2)SC1=S (stereo not given)	1%	12%	51.8%	-23%	37%	53.8%	-6%	28%	88% (active)	-11%	1%	72.2% (active)	-8%	-4%	26.4%	2%	45%	42.4%
COc1cc(O)c2c(c1)C(=O)C1=C(C2=O)[C@@H](C)OC(C)[C@H]1O (stereo not given in full)	8%	96% (active)	53.4%	2%	94% (active)	6.2%	8%	97% (active)	-4.5%	1%	95% (active)	-22.4%	21%	97% (active)	-2.75%	8%	97% (active)	-6.25%
CCC(Cl)COP(=O)(OC(c1ccc(Cl)c(Cl)c1)P(=O)(OCC(Cl)CC)OCC(Cl)CC)C(CC)CCl (stereo not given)	6%	71% (active)	86.7% (active)	-81%	45%	96.2% (active)	-3%	45%	94.2% (active)	-4%	57%	83.5% (active)	-2%	57%	79.5% (active)	6%	80% (active)	94.2% (active)
O=C(CCl)OCC(=O)c1ccc(-c2ccccc2)cc1	9%	97% (active)	10.2%	5%	97% (active)	-1.9%	10%	99% (active)	21.2%	28%	95% (active)	10.2%	11%	98% (active)	19.4%	16%	98% (active)	32.4%
CCCCCCCCCCCCCCOS(=O)(=O)O	26%	99% (active)	99.5% (active)	-27%	73% (active)	99.7% (active)	-1%	100% (active)	99.6% (active)	8%	61%	99.6% (active)	-9%	35%	99.7% (active)	12%	98% (active)	99.5% (active)
